The results in this text go back to the supplement of paper PMC13380429.

The test system of test [1] is Vero E6 infected with SARS-CoV-2. The test can be described thus: morphology score (similarity to uninfected cells); higher = more like uninfected cells. To be noted: 24 h.
Test [2] shares this test system. The test is described as follows: SARS-CoV-2 infection rate relative to infected DMSO; higher = more infection, active = 60 or less. The following applies: 24 h.

Take `CC(Cc1cccc(C(F)(F)F)c1)NCCOC(=O)c1ccccc1` (stereo unspecified) [benfluorex] (10 µM): in test [1], the morphology score is 0.0298. In test [2], the SARS-CoV-2 infection rate is 104% (inactive).
On to `CCN1CCC(n2cc(CNc3cc(Cl)c4ncc(C#N)c(Nc5ccc(F)c(Cl)c5)c4c3)nn2)CC1` [cot-inhibitor-2] (10 µM), for which, in test [1], the morphology score is 0.683. Also, in test [2], the SARS-CoV-2 infection rate was 40.5% (active).
The corresponding values for `CC[C@@H](Nc1c(Nc2cccc(C(=O)N(C)C)c2O)c(=O)c1=O)c1ccc(C)o1` [navarixin] (10 µM) are -0.0629 and 110% (inactive).
For the compound `NS(=O)(=O)c1ccc(C(=O)O)cc1` [carzenide] (10 µM), the morphology score in test [1] stood at 0.174. Also, in test [2], the SARS-CoV-2 infection rate was 102% (inactive).
`C[C@@H]1CN(Cc2ccc(F)cc2)CCN1C(=O)COc1ccc(Cl)cc1NC(N)=O` (10 µM): the morphology score in test [1] was -0.0461. Besides, the SARS-CoV-2 infection rate in test [2] was 112% (inactive).
For `COc1cc2c(cc1OC(C)C)[C@H](c1ccc(Cl)cc1)N(c1ccc(N(C)C[C@H]3CC[C@H](N4CCN(C)C(=O)C4)CC3)cc1)C(=O)C2` (0.833333 µM), the morphology score in test [1] was 0.244. Moreover, in test [2], the SARS-CoV-2 infection rate was 93.5% (inactive).
In the case of `OC[C@H]1O[C@@H](Oc2cc3c(O)cc(O)cc3[o+]c2-c2ccc(O)c(O)c2)[C@H](O)[C@@H](O)[C@@H]1O` [kuromanin] (10 µM), in test [1], the morphology score is -0.129. Besides, the SARS-CoV-2 infection rate in test [2] was 110% (inactive).
For `N=C1N[C@H]2[C@H](CS[C@H]2CCCCC(=O)O)N1` [2-iminobiotin] (10 µM), the morphology score in test [1] was found to be 0.0808. The SARS-CoV-2 infection rate in test [2] is 99% (inactive).
The corresponding values for `C[C@]12C=CC(=O)C=C1CC[C@@H]1[C@@H]2CC[C@]2(C)OC(=O)CC[C@@H]12` [Testolactone] (10 µM) are 0.176 and 80.5% (inactive).
The corresponding values for `CC(=O)Oc1ccc(C(c2ccc(OC(C)=O)cc2)c2ccccn2)cc1` [bisacodyl] (10 µM) are 0.261 and 85.5% (inactive).
For the compound `CN1CCC(=C2c3ccccc3CCc3sccc32)CC1` [pizotifen] (10 µM), in test [1], the morphology score worked out at 0.285. Also, the SARS-CoV-2 infection rate in test [2] was 94.5% (inactive).
Take `CO[C@@]12[C@H](COC(N)=O)C3=C(C(=O)C(C)=C(N)C3=O)N1C[C@@H]1N[C@@H]12` [mitomycin-C] (10 µM): the morphology score in test [1] was found to be 0.101. For the same compound, in test [2], the SARS-CoV-2 infection rate is 104% (inactive).
In test [1], `O=C(c1cncc(Br)c1)N1CCC(N2CCCC2)CC1` (10 µM) yielded a morphology score of 0.146. The SARS-CoV-2 infection rate in test [2] was 108% (inactive).
`CN1CCN(c2nc(C3=C(c4c[nH]c5ccccc45)C(=O)NC3=O)c3ccccc3n2)CC1` [sotrastaurin] (10 µM): in test [1], the morphology score amounted to 0.0619. Further, in test [2], the SARS-CoV-2 infection rate was 119% (inactive).
Turning to `Cc1c(C(N)=O)cc([N+](=O)[O-])cc1[N+](=O)[O-]` [dinitolmide] (10 µM), in test [1], the morphology score was -0.0186. Besides, in test [2], the SARS-CoV-2 infection rate is 106% (inactive).
The corresponding values for `O=C([O-])C(O)[C@H](O)[C@@H](O)[C@H](O)[C@H](O)CO.O=C([O-])C(O)[C@H](O)[C@@H](O)[C@H](O)[C@H](O)CO.[Ca+2]` (stereo partly specified) [calcium-gluceptate] (10 µM) are -0.0282 and 114% (inactive).
As to `CCCCC(CC)CCC(CC(C)C)OS(=O)(=O)O` (stereo unspecified) [sodium-tetradecyl-sulfate] (10 µM), the morphology score in test [1] was 0.0389. In test [2], the SARS-CoV-2 infection rate is 102% (inactive).
For `CCN(CC)CCNC(=O)c1c(C)[nH]c(/C=C2\C(=O)Nc3ccc(F)cc32)c1C` [sunitinib] (0.833333 µM) the same measures were 0.396 and 99% (inactive).
For `COc1ccc(-c2ccc3c(N4CCOCC4)nc(N4C[C@@H](C)O[C@@H](C)C4)nc3n2)cc1CO` (0.833333 µM), the morphology score in test [1] was determined as 0.12. The SARS-CoV-2 infection rate in test [2] was 110% (inactive).
Regarding `CN1C(=O)C(N2CCCCC2)S/C1=C\C(=O)O` (stereo unspecified) [ozolinone] (10 µM), in test [1], the morphology score amounted to 0.00951. Moreover, the SARS-CoV-2 infection rate in test [2] was 108% (inactive).
In turn, `N[C@@H]1CCCCN(c2c(F)cc3c(=O)c(C(=O)O)cn(C4CC4)c3c2Cl)C1` [besifloxacin] (10 µM) displayed a morphology score in test [1] of 0.165. Besides, in test [2], the SARS-CoV-2 infection rate is 110% (inactive).
With `COC(=O)C1=CO[C@@H](O[C@@H]2O[C@H](CO)[C@@H](O)[C@H](O)[C@H]2O)[C@@H]2C(CO)=CC[C@H]12` [geniposide] (10 µM), the morphology score in test [1] is -0.322. The SARS-CoV-2 infection rate in test [2] was 116% (inactive).
On to `CN[C@@H]1[C@@H](O)[C@@H](O[C@@H]2[C@@H](O)[C@H](O[C@H]3O[C@H](CN)[C@@H](O)[C@H](O)[C@H]3O)[C@@H](N)C[C@H]2NC(=O)[C@@H](O)CN)OC[C@]1(C)O` [isepamicin] (10 µM), for which, in test [1], the morphology score was 0.0671. Further, the SARS-CoV-2 infection rate in test [2] is 109% (inactive).
`CC(C)c1ccc(C(=O)N=C(N)N)cc1S(C)(=O)=O` [cariporide] (10 µM) showed a morphology score in test [1] of 0.169. Also, the SARS-CoV-2 infection rate in test [2] was 101% (inactive).
`CCOC(=O)[C@H]1O[C@@H]1C(=O)N[C@@H](CC(C)C)C(=O)NCCC(C)C` [aloxistatin] (10 µM): the morphology score in test [1] turned out to be 0.331. In addition, in test [2], the SARS-CoV-2 infection rate was 90% (inactive).
As for `O=c1cc(-c2ccccc2)oc2cc(O)cc(O)c12` [chrysin] (10 µM), in test [1], the morphology score turned out to be 0.175. Besides, in test [2], the SARS-CoV-2 infection rate was 104% (inactive).
Consider `C=C1C(=O)O[C@@H]2[C@H]3C(C)=CC[C@@]34O[C@@]4(C)CC[C@@H]12` [arglabin] (10 µM), for which the morphology score in test [1] came out at 0.144. For the same compound, the SARS-CoV-2 infection rate in test [2] was 68% (inactive).
The corresponding values for `CCC[C@@H]1C[C@@H](C(=O)N[C@@H]([C@H]2O[C@H](SC)[C@H](O)[C@@H](O)[C@H]2O)[C@H](C)Cl)N(C)C1` (10 µM) are -0.131 and 102% (inactive).
